Test results taken from PubChem BioAssay (NCI).
This is part of a sample that, as a whole, favours compounds with a hit. Of some 83,000 tested, about 20% had one in any assay.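 A percent growth of 40 corresponds to 60% growth inhibition; 0 means no net growth; -100 means all cells died. Active threshold: below 10.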 Values without a mark were called inactive. Active and inactive are the calls of the source.

How the values were obtained:
Test in all cases: NCI-60 one-dose screen, 48 h (100 = growth as untreated, 0 = no growth, -100 = all killed)
SR leukemia = conditions: 10 µM unless noted
RPMI-8226 leukemia = conditions: 10 µM unless noted
OVCAR-8 ovarian = conditions: 10 µM unless noted
OVCAR-5 ovarian = conditions: 10 µM unless noted
OVCAR-4 ovarian = conditions: 10 µM unless noted
SK-OV-3 ovarian = conditions: 10 µM unless noted
IGROV1 ovarian = conditions: 10 µM unless noted
OVCAR-3 ovarian = conditions: 10 µM unless noted
NCI/ADR-RES ovarian = conditions: 10 µM unless noted
T-47D breast = conditions: 10 µM unless noted
BT-549 breast = conditions: 10 µM unless noted
MDA-MB-435 melanoma = conditions: 10 µM unless noted
SW-620 colon = conditions: 10 µM unless noted
MCF7 breast = conditions: 10 µM unless noted
HCT-116 colon = conditions: 10 µM unless noted
HCC-2998 colon = conditions: 10 µM
KM12 colon = conditions: 10 µM unless noted

| Structure (SMILES) | growth (SR leukemia) | growth (RPMI-8226 leukemia) | growth (OVCAR-8 ovarian) | growth (OVCAR-5 ovarian) | growth (OVCAR-4 ovarian) | growth (SK-OV-3 ovarian) | growth (IGROV1 ovarian) | growth (OVCAR-3 ovarian) | growth (NCI/ADR-RES ovarian) | growth (T-47D breast) | growth (BT-549 breast) | growth (MDA-MB-435 melanoma) | growth (SW-620 colon) | growth (MCF7 breast) | growth (HCT-116 colon) | growth (HCC-2998 colon) | growth (KM12 colon) |
| --- | --- | --- | --- | --- | --- | --- | --- | --- | --- | --- | --- | --- | --- | --- | --- | --- | --- |
| O=C(c1ccc(/C=C/c2n[nH]c3ccccc23)cc1)N1CCNCC1 | 5.24% (active) | 48.9% | 58.8% | 14.4% | 54.8% | 48.5% | 33.5% | 66.8% | 82.1% | 84.1% | 22.6% | 38.7% | 11.7% | 24% | 17.7% | 66.3% | 8.09% (active) |
| CCCCOc1nc2cc(Cl)ccc2cc1/C=C/c1cc(/C=C/c2cc3ccc(Cl)cc3nc2OCCCC)n(-c2ccccc2)n1 | 73% | 111% | 77.8% | 107% | 111% | 51.5% | 89.3% | 103% | 93.2% | 65.7% | 89.3% | 112% | 105% | 94.5% | 85.3% | 102% | 94.9% |
| CC(C)Nc1cc(-c2c[nH]c(C(=O)N[C@H](CO)c3cccc(Cl)c3)c2)c(Cl)cn1 | 23.9% | 21.8% | 35% | 19.5% | 42.2% | 23.3% | 18.4% | 75.9% | 47.9% | 34.7% | 57.3% | 21.7% | 20.6% | 27.9% | 15.7% | -10.9% (active) | 18.7% |
| CCN(CCCOc1ccc2c(Nc3cc(CC(=O)Nc4cccc(F)c4)[nH]n3)ncnc2c1)CCOP(=O)(O)O | 36.3% | 91.5% | 70.2% | 59.3% | 79.9% | 77.1% | 62.4% | 78.2% | 98.3% | 73.6% | 75.9% | 69.2% | 35.8% | 46.6% | 47.5% | 61.4% | 21.4% |
| NC[C@@](O)(c1ccc(Cl)cc1)c1ccc(-c2cn[nH]c2)cc1 | 0.545% (active) | 19.1% | 29.1% | 18.8% | 16.9% | 20% | -18% (active) | 52.4% | 40.9% | -57.9% (active) | 14.6% | 12.2% | 7.7% (active) | -22.2% (active) | 0.471% (active) | 12.7% | 16.6% |
| C/C(=C(/c1ccc(Cl)cc1)c1ccc(OCCN2CCCC2)cc1)c1ccccc1 | 7.27% (active) | 42.8% | 88.1% | 64.7% | 91.7% | 121% | 65.9% | 91.8% | 77.6% | 72.4% | 73.4% | 55.1% | 51.4% | 33.8% | 47.4% | 84.7% | 25.6% |
| CNC(=O)c1cccc2cc(Oc3ccnc4cc(OCC5(N)CC5)c(OC)cc34)ccc12 | 27.6% | 81.7% | 48.9% | 65.3% | 49.4% | 69.8% | 39.5% | 61.4% | 76% | 92.2% | 59.7% | 24.1% | 46.9% | 49.1% | 33.2% | 92% | 45.9% |
| C=CC(=O)N1CCC[C@H](n2c(=O)n(-c3ccc(Oc4ccccc4)cc3)c3c(N)ncnc32)C1 | 74% | 76.4% | 65.8% | 86.6% | 85.3% | 3% (active) | 30.7% | 76.4% | 74.9% | 37.7% | 91.9% | 101% | 97.4% | 86.5% | 74% | 100% | 92.1% |
| Cc1cc(Oc2ccccc2)ccc1Nc1ncnc2ccc(-c3cnc(Cl)c(NS(C)(=O)=O)c3)cc12 | 14.2% | 7.65% (active) | 40.4% | 10.8% | 40.1% | -26.3% (active) | -23.5% (active) | 11.7% | 54.6% | -22.4% (active) | -0.502% (active) | 17.9% | 38.8% | 9.35% (active) | 22.9% | 25.7% | 34.5% |
| Cn1cc(-c2ncnc3ccc(-c4cnc(Cl)c(NS(C)(=O)=O)c4)cc23)c2ccccc21 | 15.9% | 14.5% | 31% | 12.8% | 15.4% | -18.1% (active) | -24.3% (active) | 21.1% | 20.6% | -23.9% (active) | 4.5% (active) | 7.19% (active) | 21.3% | 7.57% (active) | 20.3% | 17.7% | 25.3% |
| C=CC(=O)Nc1cccc(Nc2nc(Nc3ccc(N4CCN(C(C)=O)CC4)cc3OC)ncc2C(F)(F)F)c1 | 1.68% (active) | 16.8% | 18.9% | 13.4% | 10.5% | -18% (active) | -29.9% (active) | 19.5% | 21.3% | -5.01% (active) | 19.7% | 23.1% | 2.57% (active) | 4.41% (active) | 12% | 34.7% | 15.7% |
| CN(C)CCOC(=O)Nc1nc2ccc(Sc3ccccc3)cc2[nH]1 | 22% | 19.2% | 39.4% | 59.8% | 73.4% | 33.6% | 44.9% | 22.8% | 18.1% | 22.6% | 48.4% | -54.2% (active) | 23% | 22.7% | 30.9% | 61.3% | 20.8% |
| O=C1NC(=O)[C@@H](c2cn3c4c(cccc24)CCC3)[C@@H]1c1c[nH]c2ccccc12 | 13.8% | 22.8% | 11.3% | 48% | 55.4% | -0.0481% (active) | 27.7% | 18.4% | 9.44% (active) | 24.3% | 16.2% | -13.2% (active) | 27.5% | 19.5% | 2.94% (active) | 18.4% | 4.42% (active) |
| Cc1ccc(NC(=O)c2ccc(CN3CC[C@H](N(C)C)C3)c(C(F)(F)F)c2)cc1Nc1nccc(-c2cncnc2)n1 | -7.54% (active) | -9.27% (active) | 3.4% (active) | 15.3% | -4.76% (active) | 38.6% | 0.261% (active) | -6.36% (active) | 24.9% | -58.9% (active) | 35.9% | -18.3% (active) | 8.15% (active) | 7.04% (active) | -17.4% (active) | -22.7% (active) | 10.4% |
| COC(=O)c1ccc2c(C(=Nc3ccc(N(C)C(=O)CN4CCN(C)CC4)cc3)c3ccccc3)c(O)[nH]c2c1 | 6.5% (active) | 62.4% | 53.2% | 64.5% | 68.5% | 53.2% | 33.6% | 91.3% | 82.2% | 47.4% | 55.8% | 72.6% | 67.4% | 33.5% | 20.2% | 84.3% | 8.95% (active) |
| Cc1cc(Nc2ncnc3ccc(NC4=NC(C)(C)CO4)cc23)ccc1Oc1ccn2ncnc2c1 | -14.4% (active) | 24.3% | 37.3% | 14.3% | 44.2% | 14.6% | -19.6% (active) | 46.8% | 63.3% | 32.3% | 42.4% | 43.9% | 18.2% | 21.4% | 16.1% | 18.9% | 21.3% |
| Cc1nc(Nc2n[nH]c3c2CN(C(=O)N[C@H](CN(C)C)c2ccccc2)C3(C)C)c2sccc2n1 | -12.1% (active) | -35.2% (active) | -26.3% (active) | -2.55% (active) | -12% (active) | -26.8% (active) | -17.9% (active) | 8.31% (active) | 40.3% | -25.2% (active) | -42.5% (active) | -66.2% (active) | 1.22% (active) | -3.74% (active) | -9.97% (active) | -55.1% (active) | -12.7% (active) |
